{"source": "PubChem BioAssay AID449739", "about": "(Vanderbilt High Throughput Screening Facility, 2010)", "note": "The campaign covered roughly 100,000 compounds. About 4,200 (4.2%) were called active. The sample as a whole holds a higher share of actives than the screen did. Values without a mark were called inactive.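 Rule for the calls: active = single-dose well whose peak fluorescence ratio is a statistical outlier from its plate by either plate-standardised score or position-corrected B-score; inactive = the rest.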", "data": [{"target": "Voltage-dependent T-type calcium channel subunit alpha-1H (Homo sapiens) (UniProt O95180)", "sequence (O95180 whole entry, looked up)": "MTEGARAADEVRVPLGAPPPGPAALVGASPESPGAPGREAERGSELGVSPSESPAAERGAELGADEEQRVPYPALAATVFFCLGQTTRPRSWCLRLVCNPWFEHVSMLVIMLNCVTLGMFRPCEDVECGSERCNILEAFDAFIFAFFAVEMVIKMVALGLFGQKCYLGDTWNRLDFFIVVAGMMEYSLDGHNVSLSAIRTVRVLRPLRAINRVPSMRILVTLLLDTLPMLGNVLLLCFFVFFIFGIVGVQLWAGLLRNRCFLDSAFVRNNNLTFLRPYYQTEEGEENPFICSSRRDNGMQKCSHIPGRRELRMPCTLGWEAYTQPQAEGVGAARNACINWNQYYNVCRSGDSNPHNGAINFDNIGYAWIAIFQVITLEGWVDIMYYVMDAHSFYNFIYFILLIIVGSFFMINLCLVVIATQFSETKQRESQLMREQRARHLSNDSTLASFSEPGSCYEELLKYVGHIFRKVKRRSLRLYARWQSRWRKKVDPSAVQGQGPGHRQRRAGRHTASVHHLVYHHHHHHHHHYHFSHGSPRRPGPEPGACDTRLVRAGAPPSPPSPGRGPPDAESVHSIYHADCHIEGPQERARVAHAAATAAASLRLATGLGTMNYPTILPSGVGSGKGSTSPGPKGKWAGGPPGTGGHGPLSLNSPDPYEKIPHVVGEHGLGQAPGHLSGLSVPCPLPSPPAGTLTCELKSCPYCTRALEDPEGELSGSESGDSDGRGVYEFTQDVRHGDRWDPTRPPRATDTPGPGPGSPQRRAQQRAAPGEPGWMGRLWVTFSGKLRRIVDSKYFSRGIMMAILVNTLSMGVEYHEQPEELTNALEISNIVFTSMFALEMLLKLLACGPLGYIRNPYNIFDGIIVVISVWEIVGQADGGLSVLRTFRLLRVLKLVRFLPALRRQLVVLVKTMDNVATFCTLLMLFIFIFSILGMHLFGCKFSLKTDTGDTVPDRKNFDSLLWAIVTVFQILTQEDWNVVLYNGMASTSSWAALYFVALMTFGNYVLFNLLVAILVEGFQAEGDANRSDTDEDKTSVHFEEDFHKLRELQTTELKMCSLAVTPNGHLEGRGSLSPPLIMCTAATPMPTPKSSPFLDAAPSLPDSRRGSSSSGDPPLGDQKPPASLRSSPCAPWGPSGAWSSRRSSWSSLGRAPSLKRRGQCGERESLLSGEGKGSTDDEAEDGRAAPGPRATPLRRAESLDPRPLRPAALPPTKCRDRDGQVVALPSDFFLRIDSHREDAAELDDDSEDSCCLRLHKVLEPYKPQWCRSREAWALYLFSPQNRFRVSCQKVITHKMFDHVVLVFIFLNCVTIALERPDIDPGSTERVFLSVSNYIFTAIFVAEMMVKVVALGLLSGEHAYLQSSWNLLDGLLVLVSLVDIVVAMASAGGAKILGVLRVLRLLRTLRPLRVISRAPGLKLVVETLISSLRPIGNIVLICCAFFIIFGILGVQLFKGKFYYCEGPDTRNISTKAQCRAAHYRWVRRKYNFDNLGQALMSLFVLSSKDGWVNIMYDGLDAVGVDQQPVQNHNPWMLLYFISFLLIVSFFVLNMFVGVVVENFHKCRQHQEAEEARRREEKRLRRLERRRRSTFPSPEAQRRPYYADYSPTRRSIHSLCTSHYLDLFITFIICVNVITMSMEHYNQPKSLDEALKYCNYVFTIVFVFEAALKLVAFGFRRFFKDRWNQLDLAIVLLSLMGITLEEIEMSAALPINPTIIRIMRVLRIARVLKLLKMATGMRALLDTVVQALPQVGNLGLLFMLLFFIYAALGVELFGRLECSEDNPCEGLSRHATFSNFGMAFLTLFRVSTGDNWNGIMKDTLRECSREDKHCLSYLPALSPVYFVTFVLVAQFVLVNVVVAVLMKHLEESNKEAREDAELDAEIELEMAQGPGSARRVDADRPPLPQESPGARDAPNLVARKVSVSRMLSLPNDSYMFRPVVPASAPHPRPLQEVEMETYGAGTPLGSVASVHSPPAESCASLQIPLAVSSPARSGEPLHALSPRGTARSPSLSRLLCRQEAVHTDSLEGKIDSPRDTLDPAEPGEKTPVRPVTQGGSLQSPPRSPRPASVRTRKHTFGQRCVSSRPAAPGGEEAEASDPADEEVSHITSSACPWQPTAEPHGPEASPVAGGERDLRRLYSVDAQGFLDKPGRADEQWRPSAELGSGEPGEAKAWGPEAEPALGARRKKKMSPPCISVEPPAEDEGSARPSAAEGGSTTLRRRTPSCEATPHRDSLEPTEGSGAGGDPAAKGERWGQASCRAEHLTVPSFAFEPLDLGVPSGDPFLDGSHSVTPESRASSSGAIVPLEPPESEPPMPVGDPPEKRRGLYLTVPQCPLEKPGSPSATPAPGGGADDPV", "test": "Cav3.2 calcium influx blockers – cell-based, Fluo-4 calcium fluorescence, FDSS, MLSMR library, primary screen (AID 449739)", "conditions": "Cav3.2-expressing cells, at 10 µM, hits give low values", "values": [{"smiles": "CC(C)C(c1nnnn1C1CCCC1)N1CCN(c2ccccc2F)CC1", "note": "(stereo unspecified)", "B-score": -2.85}, {"smiles": "O=C(Nc1ccc2c(c1)OCCO2)c1ccc(Cl)c(S(=O)(=O)N2CCCCC2)c1", "B-score": -1.46}, {"smiles": "CCCC(=O)Nc1c(O)c2ccccc2[nH]c1=O", "B-score": -0.361}, {"smiles": "CCN1CCN(C(=O)/C=C\\C(=O)O)CC1", "B-score": -0.00536}, {"smiles": "CCOc1ccc2nc(N3CCCN(C(=O)Nc4ccccc4C)CC3)c(C#N)cc2c1", "B-score": "-4.45 (active)"}, {"smiles": "C=C(Br)Cn1c(CCCC)nc2ccccc21", "B-score": "-3.88 (active)"}, {"smiles": "COc1ccc(/C=C/C(=O)Nc2c(C)nn(C)c2C)cc1COc1ccc(Br)cc1", "B-score": -1.13}, {"smiles": "CCC(C)NC(=O)CSC1=Nc2ccccc2C2=NC(CCC(=O)NCc3ccco3)C(=O)N12", "note": "(stereo unspecified)", "B-score": 0.161}, {"smiles": "O=C(c1ccccc1Oc1ccccc1)N1CCN(c2ccc(F)cc2)CC1", "B-score": "-4.99 (active)"}, {"smiles": "CCCCNC(=S)NNC(=O)c1cc(C)on1", "B-score": 0.531}, {"smiles": "CC1=CC(C)(C)Nc2ccc(OC(=O)C(Cc3ccccc3)N3C(=O)C4CCCCC4C3=O)cc21", "note": "(stereo unspecified)", "B-score": "-5.23 (active)"}, {"smiles": "N#Cc1nc(Cc2ccccc2)oc1NCCc1ccccc1", "B-score": "-6.7 (active)"}, {"smiles": "COc1ccc(-c2nnn(CC(=O)N(CCO)C(C(=O)NC3CCCC3)c3ccc(F)cc3)n2)cc1", "note": "(stereo unspecified)", "B-score": -1.11}, {"smiles": "COc1ccc(SCCN2CCN(CC(C)C)CCC2=O)cc1", "B-score": 0.677}, {"smiles": "ONC(=Nc1ccc(Cl)cc1)c1ccccc1Cl", "B-score": -1.41}, {"smiles": "COc1ccc(OC)c(C(=O)c2ccc(C(=O)O)cc2)c1", "B-score": -3.15}, {"smiles": "O=C(C1=C[C@H](c2coc3ccccc3c2=O)C[C@H](OCc2ccc(CO)cc2)O1)N1CCOCC1", "B-score": 0.0258}, {"smiles": "c1ccc(-c2nnc(SCc3nc4ccccc4[nH]3)o2)cc1", "B-score": -1.58}, {"smiles": "Cn1nc(C(F)(F)F)c(C(=O)Nc2cccc(C(F)(F)F)c2)c1SCc1ccc(Cl)cc1", "B-score": -4.7}, {"smiles": "CCO[C@@H]1OC(C(=O)NC2CC2)=C[C@H](C)[C@H]1CCCO", "B-score": 0.361}, {"smiles": "COCCCn1c(Cc2csc(Nc3cccc(Cl)c3)n2)nnc1SCC(=O)OC1CCCCC1", "B-score": "-7.39 (active)"}, {"smiles": "O=C(CCc1ccc(S(=O)(=O)NC2CCCCC2)cc1)NCc1ccccc1", "B-score": -2.7}, {"smiles": "C/C(=N\\NS(=O)(=O)c1cccc([N+](=O)[O-])c1)c1cc2ccccc2o1", "B-score": -0.824}, {"smiles": "CC(C)NC(=O)C(=O)NCCCOC(C)C", "B-score": 0.568}, {"smiles": "COc1cc(Br)cc(/C=N/c2ncn[nH]2)c1O", "B-score": "-3.11 (active)"}, {"smiles": "CCOC(=O)C1Nc2ccc(C(F)(F)F)cc2C2C=CCC12", "note": "(stereo unspecified)", "B-score": -0.137}, {"smiles": "NC(=O)CC[C@@H]1NC(=O)[C@@H]2CCCN2C(=O)c2cc([N+](=O)[O-])cc(F)c2NCCC[C@@H](C(N)=O)NC1=O", "B-score": 0.224}, {"smiles": "Cc1nnc(NC(=O)CSc2nc(C3CCCCC3)nc3ccccc23)s1", "B-score": -0.12}, {"smiles": "Cc1ccc(CNC(=O)c2ccc3c(c2)S(=O)(=O)c2ccccc2C3=O)cc1", "B-score": 0.00734}, {"smiles": "COc1cc(/C=N/NC(=O)Nc2ccccc2)ccc1OCCOc1ccccc1C", "B-score": -1.44}, {"smiles": "Cc1nnc(SCC(=O)N2CCN(c3ccccc3)CC2)n1-c1ccccc1", "B-score": 0.663}, {"smiles": "Cc1cc(C)cc(NC(=O)CSCc2cnn(-c3ccccc3)c2-n2cccc2)c1", "B-score": -2.22}, {"smiles": "O=C(O)C1CC=C(Cl)CC1C(=O)NCc1ccccc1", "note": "(stereo unspecified)", "B-score": 0.671}, {"smiles": "Cn1c(=N)n(CC(O)c2ccccc2)c2ccccc21", "note": "(stereo unspecified)", "B-score": 0.141}, {"smiles": "CC(C)(C)c1ccc(C(=O)NCCC(=O)NCc2ccco2)cc1", "B-score": -0.22}, {"smiles": "O=C(Nc1ccc(-c2csc(Nc3cccc(C(F)(F)F)c3)n2)cc1)c1cccc(C(F)(F)F)c1", "B-score": 0.00365}, {"smiles": "Cc1cccc(N(CC(=O)N2CCOCC2)S(C)(=O)=O)c1", "B-score": 0.326}, {"smiles": "CC(C)(C)NCC(O)COc1cccc2[nH]c(=O)[nH]c12", "note": "(stereo unspecified)", "B-score": 2.63}, {"smiles": "COc1ccc(Br)cc1/C=N/n1c(C)nnc1C", "B-score": 0.564}, {"smiles": "O=[N+]([O-])c1ccccc1NCc1ccc(Cl)cc1", "B-score": -0.134}, {"smiles": "Cc1ccc(C)c(NC(=O)CSc2nnc(Cc3cccn3C)n2-c2ccc(F)cc2)c1", "B-score": -2.84}, {"smiles": "c1ccc(CSc2nnc(-c3ccco3)c(-c3ccco3)n2)cc1", "B-score": 0.232}, {"smiles": "COc1ccccc1NC(=O)[C@H](COCc1ccccc1)NC(=O)OC(C)(C)C", "B-score": "-4.41 (active)"}, {"smiles": "CCOc1ccc(C2=CC(c3ccccc3)n3ncnc3N2)cc1", "note": "(stereo unspecified)", "B-score": -0.0885}, {"smiles": "O=C(CSc1nnc(-c2cccnc2)n1Cc1ccco1)c1ccc(Cl)cc1", "B-score": 0.695}, {"smiles": "Nc1ccc(Nc2ccccc2)cc1", "B-score": 0.472}, {"smiles": "CN1CCN(c2nc3c(c(=O)[nH]c(=O)n3C)n2Cc2cccc3ccccc23)CC1", "B-score": 0.465}, {"smiles": "CCCCN1C(N)=NC[C@@H]1CC1CCCCC1", "B-score": 0.078}, {"smiles": "O=C(NCC(=O)N(Cc1cccs1)C(C(=O)NC1CCCCC1)c1ccco1)c1cccs1", "note": "(stereo unspecified)", "B-score": "-6.73 (active)"}, {"smiles": "C=CCC1(C(=O)N(C)Cc2ccccc2)CCN(C(=O)OC(C)(C)C)CC1", "B-score": -0.119}, {"smiles": "O=C(NCc1ccco1)c1ccc(CS(=O)(=O)Cc2ccc(F)cc2)o1", "B-score": 1.27}, {"smiles": "Clc1ccc(Cn2ncc3c(NCc4cccnc4)ncnc32)cc1", "B-score": "-4.69 (active)"}, {"smiles": "COc1ccccc1C1/C(=C(/O)c2ccc(OC(C)C)cc2)C(=O)C(=O)N1c1cc(C)on1", "note": "(stereo unspecified)", "B-score": -0.532}, {"smiles": "COc1cc(NS(=O)(=O)c2ccc(N=Cc3c(C)[nH]n(-c4ccccc4)c3=O)cc2)nc(OC)n1", "B-score": 1.56}, {"smiles": "CCSc1nnc(-c2cc3c(s2)-c2ccccc2CC3)o1", "B-score": 0.187}, {"smiles": "NC(=O)C1=C[C@@H](c2csc3ccccc23)C[C@@H](OCc2ccc(CO)cc2)O1", "B-score": -0.0524}]}]}
